Hit rate of the full screen: of about 2,300 compounds, about 1,400 (61%) were called active. Roughly 29% stayed inconclusive and do not appear here. So high a share suggests a set chosen from earlier hits. This is one part of the list. Unmarked numbers belong to inactive results. The call rests on the fitted dose curve; in most records, active means well fitted inhibition curve with a large enough effect; inconclusive means small, poorly fitted or top-dose-only effect, or effect the other way; inactive means no such curve, though single readings can be large or run the other way.
On the % scale 0 is the no-effect control and ±100 the full control effect; potency means the concentration at half of the fitted maximal effect.

A short description of this assay: Confirmation screen for delayed death inhibitors of the malarial parasite plastid, 96 hour incubation. Further: nearly all actives have a fitted effect of over 60% in size. The settings on record: P. falciparum luciferase growth in erythrocytes; series mostly up to 28.7 µM; activity change, negative = inhibition: at the top concentration. The gist of the method:
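Erythrocytes infected with luciferase-expressing P. falciparum (2% hematocrit, 0.1% parasitemia final) in RPMI 1640 with 0.5% Albumax, exposed to compounds 96 h at 37 C, 5% CO2. Growth inhibition read as decreased luciferase luminescence.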
In the case of `COc1ccccc1OCCCOc1cccc(/C=C2\SC(=O)NC2=O)c1`, the Potency was 11.2 µM (active).
`O=C(Nc1ccccc1N1CCOCC1)c1ccc(F)c(S(=O)(=O)N2CCOCC2)c1`: the Potency was 8.91 µM (active).
For the compound `COc1cc(C(=O)Nc2ccc(S(=O)(=O)Nc3cc(C)on3)cc2)cc(OC)c1OC`, the “activity change, negative = inhibition” value was -8.04%.
Turning to `Cc1c(NC(=S)NC(=O)C(C)(C)C)c(=O)n(-c2ccccc2)n1C`, the “activity change, negative = inhibition” value was 1.52%.
Consider `CC(=O)N1CCc2cc(S(=O)(=O)NCCC(=O)N3CCN(c4ccccn4)CC3)ccc21`, for which the Potency was 7.94 µM (active).
On the same count and under the same terms, the same measure for `COc1ccc(CCNC(=O)C2CCN(S(=O)(=O)c3ccc(OC)c(OC)c3)CC2)cc1OC`: 12.6 µM (active).
On the same count and under the same terms, the same measure for `Cn1nc([N+](=O)[O-])nc1Sc1nnc(-c2ccccc2)o1`: 11.2 µM (active).
Consider `CC(C)C(=O)NC(=S)Nc1ccc(S(=O)(=O)NC2CCCCC2)cc1`, for which the “activity change, negative = inhibition” value is -50.8%.
Take `COc1ccc(-c2c(-c3cc(OC)cc(OC)c3)n(C)c3ccc(-c4ccc5[nH]ccc5c4)cc23)cc1`: the Potency is 6.31 µM (active).
Regarding `O=C(c1[nH]ncc1-c1cccc(Br)c1)C1CO1` (centres undefined), the Potency is 12.6 µM (active).
Take `Cc1nc([N+](=O)[O-])c(Br)n1CC(=O)c1ccc(Cl)cc1`: the Potency was 7.94 µM (active).
`CC(C)N(C(=O)CSc1nnc(-c2ccc3c(c2)OCO3)n1C)C(C)C`: the Potency is 10 µM (active).
The same measure, in the same setting: the same measure for `O=C(c1ccccc1)N1CCCC(c2ccc(Cl)cc2)=N1`: 12.6 µM (active); for `NC(=O)CC(NC(=O)c1ccccc1)c1ccc(N2CCN(c3ccccc3)CC2)c([N+](=O)[O-])c1` (centres undefined): 12.6 µM (active).
As to `COc1ccc(NC(=O)NC2CCCCCCC2)c(OC)c1`, the Potency was 11.2 µM (active).
Same read-out and setting: the same measure for `Cc1ccc(Nc2nc(NCc3ccco3)c3ccccc3n2)cc1`: 2 µM (active); for `CCCCCCn1ccc(=N)cc1`: 3.55 µM (active).
With `COc1cccc(/C=C/C(=O)c2ccc(NS(=O)(=O)c3ccc(C)cc3)cc2)c1`, the Potency was 15.8 µM (active).
The same measure, in the same setting: the same measure for `CCOC(=O)c1cc(-c2ccc(C)cc2)n(CCC(=O)NCCN(C)C)c1C`: 10 µM (active); for `COc1cc(CN2CCN(Cc3c[nH]c4ccccc34)CC2CCO)cc(OC)c1` (centres undefined): 12.6 µM (active).
For `Cc1nn2c(Nc3ccccc3)c3c(nc2c1-c1ccccc1)CCC3`, the Potency is 14.1 µM (active).
With `CC1CCCC(NC(=O)c2cc(-c3ccncc3)nc3ccccc23)C1C` (centres undefined), the Potency is 11.2 µM (active).
The same measure, in the same setting: the same measure for `O=C(Nc1ccccc1N1CCOCC1)c1cccc(S(=O)(=O)N2CCOCC2)c1`: 11.2 µM (active); for `COc1cc(C(=O)NCc2ccncc2)cc(Br)c1OCc1ccccc1`: 8.91 µM (active); for `Cc1ccc2c(CN(C)Cc3cccc(F)c3)cc(=O)oc2c1C`: 12.6 µM (active).
As for `CCCCNC(=O)c1onc(CSc2cccc3ccccc23)c1C(=O)O`, the “activity change, negative = inhibition” value was 9.71%.
`CCC(=O)N1c2ccccc2NC2=C(C(=O)CC(c3ccco3)C2)C1c1ccco1` (centres undefined): the Potency was 10 µM (active).
`CC(=O)Oc1ccc(-c2csc(Nc3cccnc3)n2)cc1`: the “activity change, negative = inhibition” value is 3.42%.
For `O=C(c1cc(COc2ccc(F)cc2Cl)on1)N1CCN(C2CCCCC2)C(=O)C1`, the Potency was 11.2 µM (active).
Turning to `O=C(O)CCc1ccc(-c2ccccc2)n1-c1ccc(C(=O)O)cc1`, the “activity change, negative = inhibition” value is 0.286%.
`COc1ccc2[nH]cc(C(=O)CCl)c2c1`: the Potency is 12.6 µM (active).
On the same count and under the same terms, the same measure for `Cc1c(-c2ccccc2)nc2ccccc2c1C(=O)Nc1ccncc1`: 0.178 µM (active).
Still for that read-out and setting: the same measure for `Cc1cc(C(=O)N2CCCC(N3CCN(c4cccc(C(F)(F)F)c4)CC3)C2)c(C)o1` (centres undefined): 10 µM (active).
Take `O=C(c1ccc2c(=O)n3c(nc2c1)CCCCC3)N1CCN(c2ccc([N+](=O)[O-])cc2)CC1`: the Potency is 6.31 µM (active).
For `O=C1NC(=Nc2ccccc2)S/C1=C\c1ccccc1`, the Potency is 11.2 µM (active).
Still for that read-out and setting: the same measure for `O=C(NC12CC3CC(CC(C3)C1)C2)c1ccc([N+](=O)[O-])o1`: 2.24 µM (active).
Regarding `O=C(NC1CCCC1)C1CC(=O)N(CCc2ccccc2)C1` (centres undefined), the “activity change, negative = inhibition” value was -58%.
As to `Cn1c(/C=C/c2ccc(Cl)cc2)c([N+](=O)[O-])c(=O)n(C)c1=O`, the Potency is 6.31 µM (active).
`O=C(Nc1ccccc1C(F)(F)F)N1CCN(c2ccc3nnc(-c4ccc(F)cc4)n3n2)CC1`: the Potency was 3.98 µM (active).
The same measure, in the same setting: the same measure for `CCOC(=O)C1(CCc2ccccc2)CCN(Cc2ccccn2)CC1`: 2.51 µM (active).
With `CCOC(=O)c1c(NC(=O)CSc2ccccc2C(=O)O)sc(C)c1C`, the “activity change, negative = inhibition” value was -10%.
For the compound `Cc1ccc(C(=O)Nc2ccccc2SCC2CSc3nc4ccccc4c(=O)n32)cc1` (centres undefined), the Potency is 10 µM (active).
Same read-out and setting: the same measure for `COc1ccc(Cl)cc1NC(=O)C1Cc2cc(S(=O)(=O)N3CCCC3)ccc2N1C(C)=O` (centres undefined): 11.2 µM (active); for `Cc1nc(-c2ccc(S(=O)(=O)N3CCCN(CCc4ccccc4)CC3)s2)cs1`: 3.55 µM (active); for `CC(C)N1CCC(N2CCN(Cc3ccc(-c4ccc(Cl)cc4)o3)CC2CCO)CC1` (centres undefined): 5.01 µM (active).
The same measure, in the same setting: the same measure for `O=C1c2cc(F)ccc2-n2c1nc1ccccc1c2=O`: 0.158 µM (active).
For the compound `Cn1cc([N+](=O)[O-])c(C(=O)Nc2ccn(C34CC5CC(CC(C5)C3)C4)n2)n1`, the “activity change, negative = inhibition” value was -6.68%.
Turning to `C[C@H](NC(=O)c1nc[nH]c1C(=O)N[C@H](C)c1ccccc1)C(=O)OCc1ccccc1`, the “activity change, negative = inhibition” value was -12.3%.
On to `CCOc1ccc(-c2cc(C(=O)N/N=C(\C)c3cccnc3)c3ccccc3n2)c(OCC)c1`, for which the Potency was 14.1 µM (active).
The same measure, in the same setting: the same measure for `CC(Sc1nc2cc(Cl)ccc2s1)C(=O)Nc1cccc(S(=O)(=O)N2CCOCC2)c1` (centres undefined): 12.6 µM (active); for `Cc1cccc(C)c1N1CCN(C(=O)c2ccc3c(c2)OCO3)CC1`: 12.6 µM (active).
In the case of `Clc1cccc(Cl)c1C[n+]1ccc2ccccc2c1`, the Potency is 1.26 µM (active).
Still for that read-out and setting: the same measure for `COc1cc2c(cc1OC)CN(Cc1cc(=O)oc3c(C)c(C)ccc13)CC2`: 15.8 µM (active).
As to `Cn1nc(C(F)(F)F)c(C(=O)Nc2ccc(F)cc2F)c1Sc1ccc(C(F)(F)F)cc1`, the Potency is 7.94 µM (active).
For `CC(=O)/C(C#N)=C1\NC(=O)C(Cc2cc(Cl)ccc2Cl)S1` (centres undefined), the Potency was 14.1 µM (active).
Still for that read-out and setting: the same measure for `OC1(c2cccs2)CN(c2ccc(Cl)cc2)C2=[N+]1CCCC2` (centres undefined): 6.31 µM (active); for `CCOCCCNC(=O)/C(C#N)=C/c1ccc(-c2ccc(S(=O)(=O)N3CCOCC3)cc2)o1`: 11.2 µM (active).
Turning to `Cc1sc(NC(=O)c2c(F)cccc2F)nc1-c1ccccc1`, the “activity change, negative = inhibition” value is 6.15%.
As for `Cc1c(Cl)ccc2c(C(=O)O)cc(-c3ccccc3)nc12`, the “activity change, negative = inhibition” value was 8.29%.
